Compound activity from PubChem BioAssay.
Pf growth 48h = Primary qHTS for delayed death inhibitors of the malarial parasite plastid, 48 hour incubation. 310,000 compounds, 5.9% hits. AID 504832, 2011. Potency, µM (top dose mostly 28.7 µM), for the others: at the top dose activity change, negative = inhibition, most hits filed as inhibitors. P. falciparum luciferase growth in erythrocytes, 48 h; also: potency is read from the fitted curve at half-maximal effect; % is scaled to controls: 0 for no effect and ±100 for the full control effect
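In quantitative HTS format, infected erythrocytes bearing luciferase-reporter parasites were treated for a single generation at 37 C. Luminescence after adding detection reagent served as the growth measure.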
CHX counter = Cycloheximide Counterscreen for Small Molecule Inhibitors of Shiga Toxin; cell reporter, cycloheximide protein synthesis inhibition counterscreen; max response, %; 300,000 compounds, 12% hits; AID 2314, 2010; in the data active = max response mostly above about 13%, no sharp cut-off; inactive = mostly below about 14%; also: read at 38.3 µM for the half of the compounds with a filed dose; 0% is about no effect
Shiga inhibitor = A qHTS for Small Molecule Inhibitors of Shiga Toxin; Vero cells, Shiga toxin protein synthesis inhibition reporter; inhibition, % at 38.7 µM; 290,000 compounds, 9.2% hits; AID 2315, 2010; in the data active = inhibition mostly above about 28%, no sharp cut-off; inactive = mostly below about 43%; also: 0% is about no effect
LASV entry inh = qHTS for Inhibitors of binding or entry into cells for Lassa Virus; Lassa virus pseudotype entry inhibition, cell reporter; 300,000 compounds, 1.2% hits; AID 540256, 2011; Potency, µM (top dose mostly 37.9 µM), for the others: at the top dose activity change, negative = inhibition, actives largely listed as inhibitors; calls by dose curve; tested in HEK293 cells; also: potency is read from the fitted curve at half-maximal effect; % is scaled to controls: 0 for no effect and ±100 for the full control effect; nearly all actives have a fitted effect of over 50% in size
Pf growth 96h = Primary qHTS for delayed death inhibitors of the malarial parasite plastid, 96 hour incubation. Potency, µM (top dose mostly 28.7 µM), inactives show top-dose activity change, negative = inhibition, hits mostly inhibitors. P. falciparum luciferase reporter growth, 96 h. 320,000 compounds, 6.9% hits; also: potency is read from the fitted curve at half-maximal effect; % is scaled to controls: 0 for no effect and ±100 for the full control effect
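P. falciparum expressing integrated firefly luciferase grown in erythrocytes (2% hematocrit, 0.05% parasitemia final) with compounds for 96 hours at 37 C, 5% CO2. Growth inhibition read as loss of luminescence after adding luciferase detection reagent.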
MARV entry inh = qHTS for inhibitors of binding or entry into cells for Marburg Virus. Marburg virus pseudotyped entry inhibition, cell reporter. Potency, µM (titrated, usually from 37.8 µM), without a hit: at the highest dose activity change, negative = inhibition, actives largely listed as inhibitors. 300,000 compounds, 1.8% hits; calls by dose curve; tested in HEK293 cells; also: potency is read from the fitted curve at half-maximal effect; % is scaled to controls: 0 for no effect and ±100 for the full control effect
Numbers without * were called inactive; [ ] = remark or other dose. In the library only some 19% were active in any assay of this set; here they are far more common. Unless noted, calls follow the shape of the dose curve; as a rule, active = well fitted inhibition curve with a large enough effect; inconclusive = small, poorly fitted or top-dose-only effect, or another doubt; inactive = no such curve, though single readings can be large or run the other way.

Results for O=C1c2ccccc2C(=O)N1c1ccc(Br)c2cccnc12 ?
Pf growth 48h: 34%; CHX counter: 3; Shiga inhibitor: -2; Pf growth 96h: 25%

How did C=C(C)CSc1nc2sc3c(c2c(=O)n1-c1ccc(C)cc1)CCN(C)C3 do in these assays?
Pf growth 48h: 1.3µM*; CHX counter: -1; Shiga inhibitor: 8; LASV entry inh: inconclusive; Pf growth 96h: 0.93µM*; MARV entry inh: inconclusive

What do the screens show for `Cc1ccc(-c2cc(C(=O)N3CCCc4ccccc43)no2)cc1`?
Pf growth 48h: inconclusive; CHX counter: 31*; Shiga inhibitor: 98*; LASV entry inh: 0%; Pf growth 96h: inconclusive; MARV entry inh: -27%

How did NC(=O)c1ccc(-n2nnnc2SCC(=O)Nc2ccccc2F)cc1 do in these assays?
Pf growth 48h: 24%; CHX counter: -9; Shiga inhibitor: -2; LASV entry inh: 10%; Pf growth 96h: 13%; MARV entry inh: 11%

Results for CCc1cc(C(=O)NCC2CCCO2)sc1C (stereo not drawn) ?
Pf growth 48h: 70%; CHX counter: 31*; Shiga inhibitor: 43*; Pf growth 96h: 70%

How did CCn1cc(C(=O)NCCN(CC(C)C)CC(C)C)c(=O)c2cc(S(=O)(=O)N3CCOCC3)ccc21 do in these assays?
Pf growth 48h: inconclusive; CHX counter: -7; Shiga inhibitor: -8; LASV entry inh: -22%[46.1 µM]; Pf growth 96h: 0%; MARV entry inh: inconclusive

Results for C/C(=N/NC(N)=S)c1cc2ccc(O)cc2oc1=O ?
Pf growth 48h: inconclusive; CHX counter: 1; Shiga inhibitor: -3; Pf growth 96h: 0.83µM*

What do the screens show for `Cc1c(OCC(=O)NC2CC(C)(C)NC(C)(C)C2)ccc2c1oc(=O)c1ccccc12`?
Pf growth 48h: 3.7µM*; CHX counter: 10; Shiga inhibitor: 7; Pf growth 96h: 3.3µM*

Results for CC1(C)CCN(Cc2ccccc2)C1CC#N (stereo not drawn) ?
Pf growth 48h: 0%; CHX counter: -3; Shiga inhibitor: -9; LASV entry inh: inconclusive; Pf growth 96h: 17%; MARV entry inh: 13%

Results for CCOC(=O)NC1(C(F)(F)F)NC(=O)N(c2cccc(C(F)(F)F)c2)C1=O (stereo not drawn) ?
Pf growth 48h: 6%; CHX counter: -1; Shiga inhibitor: -11; LASV entry inh: -7%; Pf growth 96h: inconclusive; MARV entry inh: 5%

Results for CC(=O)c1cc(C(=O)Nc2ccc3ccccc3c2)c(C)o1 ?
Pf growth 48h: 15%; CHX counter: -3; Shiga inhibitor: -3; LASV entry inh: 5%[46.1 µM]; Pf growth 96h: 7%; MARV entry inh: 5%[46.1 µM]

What do the screens show for `CCOc1ccccc1N1CCN(Cc2cccc(OC)c2O)CC1`?
Pf growth 48h: 3.3µM*; CHX counter: 1; Shiga inhibitor: -11; LASV entry inh: -6%; MARV entry inh: inconclusive

Results for CN(C1CCCCC1)S(=O)(=O)c1ccc(C(=O)O)cc1 ?
CHX counter: -1; Shiga inhibitor: 22; LASV entry inh: 1%; Pf growth 96h: 12µM*; MARV entry inh: 0%

What do the screens show for `c1ccc(-c2ccncc2)nc1`?
Pf growth 48h: 7%; Pf growth 96h: -19%

Results for CC(C)OC(=O)c1ccc2nc3ccccc3nc2c1 ?
Pf growth 48h: 70%; CHX counter: 87*; Shiga inhibitor: 125*; LASV entry inh: inconclusive; Pf growth 96h: 124%; MARV entry inh: inconclusive

Results for Cn1c(=O)c2c(SCC(=O)N3CCCC3)nc(CC(C)(C)C)nc2n(C)c1=O ?
Pf growth 48h: -20%; CHX counter: -2; Shiga inhibitor: -6; Pf growth 96h: 13µM*

Results for Cc1ccc(-n2ncc3c2CCCC3NC(=O)c2csnn2)cc1C (stereo not drawn) ?
Pf growth 48h: inconclusive; CHX counter: 19*; Shiga inhibitor: 60*; Pf growth 96h: inconclusive

What do the screens show for `CC(C(=O)N1CCc2ccccc2C1)N1C(=O)c2ccccc2C1=O` (stereo not drawn)?
Pf growth 48h: 12%; CHX counter: -2; Shiga inhibitor: -11; Pf growth 96h: 12%

Results for C=CCn1c(SCc2cc(=O)n3ccsc3n2)nc2cc(Cl)ccc2c1=O ?
Pf growth 48h: -2%; CHX counter: 12; Shiga inhibitor: -14; LASV entry inh: 3%; Pf growth 96h: 22%; MARV entry inh: -3%[46.1 µM]

What do the screens show for `CCC(C)(C)NC(=O)c1cccc(NC(=O)C(C)C)c1`?
Pf growth 48h: -4%; CHX counter: -2; Shiga inhibitor: -13; LASV entry inh: -4%; Pf growth 96h: inconclusive; MARV entry inh: -3%[46.1 µM]

What do the screens show for `Cc1ccc(C[n+]2ccccc2)cc1`?
Pf growth 48h: 9.3µM*; Pf growth 96h: inconclusive

What do the screens show for `COc1ccccc1Nc1nc(-c2sc(NC(=O)CC(C)C)nc2C)cs1`?
Pf growth 48h: inconclusive; CHX counter: 4; Shiga inhibitor: 16; Pf growth 96h: 1.9µM*

How did CCN(CCCNC(=O)c1[nH]c(C)c(C(C)=O)c1C)c1ccccc1 do in these assays?
Pf growth 48h: inconclusive; CHX counter: -1; Shiga inhibitor: 15; LASV entry inh: -18%; Pf growth 96h: inconclusive; MARV entry inh: inconclusive

What do the screens show for `Cc1cc(NC(=O)CCN2C(=O)C3C4C=CC(C4)C3C2=O)ccc1Br` (stereo not drawn)?
Pf growth 48h: 9%; CHX counter: 23*; Shiga inhibitor: 52; Pf growth 96h: 0%; MARV entry inh: -5%[46.1 µM]

What do the screens show for `Cc1nc(Nc2c(Cl)cccc2Cl)sc1C(=O)Nc1ccccc1`?
Pf growth 48h: -9%; CHX counter: 19*; Shiga inhibitor: 21; LASV entry inh: -28%; Pf growth 96h: 23%; MARV entry inh: inconclusive

What do the screens show for `COc1ccccc1C(=O)N/N=C(\C)CC(=O)Nc1ccc2c(c1)OCCO2`?
Pf growth 48h: 18%; CHX counter: 9; Shiga inhibitor: 30; LASV entry inh: -7%; Pf growth 96h: inconclusive; MARV entry inh: -1%[46.1 µM]

What do the screens show for `N#Cc1ccccc1CSc1nnc(-c2ccncc2)o1`?
Pf growth 48h: 70%; CHX counter: 34*; Shiga inhibitor: 49*; LASV entry inh: inconclusive; Pf growth 96h: 32%; MARV entry inh: inconclusive

Results for COc1cc2c(cc1OC)C1=C(C#N)CCC(=NC(=O)c3ccc(Cl)cc3)N1CC2 ?
Pf growth 48h: -2%; CHX counter: -2; Shiga inhibitor: -13; LASV entry inh: 0%; Pf growth 96h: inconclusive; MARV entry inh: 2%

Results for CCC(C)NC(=O)c1cn(CC)c2ccc(S(=O)(=O)N3CCc4ccccc4C3)cc2c1=O (stereo not drawn) ?
LASV entry inh: -24%[46.1 µM]; MARV entry inh: -24%[46.1 µM]
